Reference: PubChem BioAssay (NCATS)
Records with an inconclusive call do not appear. The source made the active and inactive calls. Calls follow the shape of the dose curve; as a rule, active = well fitted inhibition curve with a large enough effect; inconclusive = small, poorly fitted or top-dose-only effect; inactive = flat fitted curve, though single readings scatter.

What was measured:
TAB113 = test: qHTS profiling for inhibitors of Plasmodium falciparum proliferation (AID 504749); also: potency is read from the fitted curve at half-maximal effect; details: P. falciparum in erythrocytes, SYBR Green DNA, 72 h; series mostly up to 28.7 µM
How it was run: (§1)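 P. falciparum-infected erythrocytes (0.3% parasitemia, 2.5% hematocrit final) were exposed to compounds for 72 h at 37 C in 5% CO2, then lysed with SYBR Green buffer overnight at room temperature; parasite DNA fluorescence was normalized to artemisinin and DMSO controls.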

TAB165 = test: as above; details: P. falciparum in erythrocytes, SYBR Green DNA, 72 h; series mostly up to 28.7 µM
How it was run: as §1

W2 = test: as above; details: P. falciparum in erythrocytes, SYBR Green DNA, 72 h; series mostly up to 28.7 µM
How it was run: as §1

CRL-7250 = normal cell line; test: Cytotoxic Profiling of Annotated Libraries Using Quantitative High-Throughput Screening (AID 1296008); details: Five cell lines viability, CellTiter-Glo ATP luminescence, 48-72 h; max response: stronger effect = lower value; as to max response: % is scaled to controls: 0 for no effect and ±100 for the full control effect
How it was run: (§2)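 Compounds were pin-transferred onto cells and incubated 48 or 72 hr at 37 degree Celsius, 95% humidity. CellTiter-Glo was added, plates sat 10 min at room temperature, then ATP-coupled luminescence was imaged as the viability read-out.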

HEK293 = test: as above; details: Five cell lines viability, CellTiter-Glo ATP luminescence, 48-72 h; max response: stronger effect = lower value
How it was run: as §2

HaCat [1] = test: as above; details: Five cell lines viability, CellTiter-Glo ATP luminescence, 48-72 h; max response: stronger effect = lower value
How it was run: as §2

KB-3-1 = test: as above; details: Five cell lines viability, CellTiter-Glo ATP luminescence, 48-72 h; max response: stronger effect = lower value
How it was run: as §2

NIH3T3 = test: as above; details: Five cell lines viability, CellTiter-Glo ATP luminescence, 48-72 h; max response: stronger effect = lower value
How it was run: as §2

HACAT [2] = test: qHTS assay to identify novel small-molecules to repurpose for Merkel cell carcinoma treatment (AID 1296009); details: MCC and control cell lines, CellTiter-Glo viability, 72 h; at 44.8 µM (top of the series) unless noted
How it was run: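 Cells exposed to NPC (8-point) and MIPE (11-point) compound dilutions for 72 hr at 37 degree celsius; viability read by CellTiter-Glo luminescence, normalized to no-cell and DMSO in-plate controls.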
Also: nearly all actives have a fitted effect of over 60% in size.

CC(=O)NC(=O)c1ccccc1O
inactive: Potency (TAB113) | Potency (TAB165) | Potency (W2) | max response (CRL-7250) -3.82% | max response (HEK293) -1.84% | max response (HaCat [1]) -6.77% | max response (KB-3-1) -3.04% | max response (NIH3T3) 0.511%

Cc1cc(-c2ccccc2)nnc1NCCN1CCOCC1
inactive: Potency (TAB113) | Potency (TAB165) | max response (CRL-7250) -17.2% | max response (HEK293) 1.05% | max response (HaCat [1]) -33.8% | max response (KB-3-1) -13.9% | max response (NIH3T3) -3.42%

C#C[C@]1(O)CC[C@H]2[C@@H]3CCc4cc(OC)ccc4[C@H]3CC[C@@]21C
inactive: Potency (TAB113) | Potency (TAB165) | Potency (W2) | max response (CRL-7250) -13.3% | max response (HEK293) -6.93% | max response (HaCat [1]) -21.7% | max response (KB-3-1) 0.369% | max response (NIH3T3) -5.18%

O=C1C(=O)c2ccccc2C(O)=C1C1CCC(c2ccc(Cl)cc2)CC1 (stereo not drawn)
active: Potency (TAB113) 0.002 µM | Potency (TAB165) 0.01 µM
inactive: max response (CRL-7250) 1.68% | max response (HEK293) 0.597% | max response (HaCat [1]) -2.46% | max response (KB-3-1) -5.6% | max response (NIH3T3) 2.17%

CCCCCCCCCCCCCCCC(=O)O
inactive: Potency (TAB113) | Potency (TAB165) | Potency (W2) | max response (CRL-7250) -4.95% | max response (HEK293) -5.26% | max response (HaCat [1]) -1.81% | max response (KB-3-1) 2.75% | max response (NIH3T3) 4.34%

CNCCc1ccccn1
inactive: Potency (TAB113) | Potency (TAB165) | Potency (W2) | outcome (CRL-7250) | max response (HEK293) -1.02% | max response (HaCat [1]) -8.27% | max response (KB-3-1) 5.51% | max response (NIH3T3) -2.69%

COP(=O)(OC)OC(c1ccc(Cl)cc1)P(=O)(OC)OC (stereo not drawn)
inactive: Potency (TAB113) | Potency (TAB165) | Potency (W2) | max response (CRL-7250) -8.32% | max response (HEK293) -64.4% | max response (HaCat [1]) -2.94% | max response (KB-3-1) 0.95% | max response (NIH3T3) -38.8%

CC(C)Nc1cccnc1N1CCN(C(=O)c2cc3cc(NS(C)(=O)=O)ccc3[nH]2)CC1
inactive: Potency (TAB113) | Potency (TAB165) | outcome (CRL-7250) | max response (HEK293) -14.8% | max response (HaCat [1]) 0.0011% | max response (KB-3-1) -4.88% | max response (NIH3T3) -1.79%
active: Potency (W2) 9.53 µM

CC1=C(C(=O)O)N2C(=O)[C@@H](NC(=O)[C@H](N)c3ccccc3)[C@H]2SC1
inactive: Potency (TAB113) | Potency (TAB165) | Potency (W2) | max response (CRL-7250) -2.3% | max response (HEK293) -2.48% | max response (HaCat [1]) 2.08% | max response (KB-3-1) 11.5% | max response (NIH3T3) 1.34%

CCOCCn1c(N2CCCN(C)CC2)nc2ccccc21
active: Potency (W2) 4.78 µM
inactive: Potency (TAB113) | Potency (TAB165) | max response (CRL-7250) -16.3% | max response (HEK293) -5.73% | max response (HaCat [1]) 1.76% | max response (KB-3-1) -16.6% | max response (NIH3T3) -0.586%

FC1(F)C(F)(F)C(F)(F)C2(F)C(F)(F)C(F)(F)C(F)(F)C(F)(F)C2(F)C1(F)F (stereo not drawn)
inactive: Potency (TAB113) | Potency (TAB165) | Potency (W2) | max response (CRL-7250) 4.26% | max response (HEK293) 3.06% | max response (HaCat [1]) 0.333% | max response (KB-3-1) 4.98% | max response (NIH3T3) 1.4%

NC(=S)N/N=C/c1cccnc1
inactive: Potency (TAB113) | Potency (TAB165) | max response (CRL-7250) -6.1% | max response (HEK293) -29.1% | max response (HaCat [1]) 1.46% | max response (KB-3-1) 2.69% | max response (NIH3T3) 1.77%

CCCCCCCCCCCCCCCCO
inactive: Potency (TAB113) | Potency (TAB165) | Potency (W2) | max response (CRL-7250) -12.4% | max response (HEK293) 1.14% | max response (HaCat [1]) -1.51% | max response (KB-3-1) 19% | max response (NIH3T3) -5.1%

CCCCC(CC)COC(=O)c1ccc(N(C)C)cc1 (stereo not drawn)
inactive: Potency (TAB113) | Potency (TAB165) | Potency (W2) | outcome (CRL-7250) | max response (HEK293) -4.34% | max response (HaCat [1]) -11.9% | max response (KB-3-1) 0.633% | max response (NIH3T3) 4.63%

O=C(O)c1ccc(S(=O)(=O)N(Cl)Cl)cc1
inactive: Potency (TAB113) | Potency (TAB165) | Potency (W2) | max response (CRL-7250) 3.6% | max response (HEK293) 3.96% | max response (HaCat [1]) -0.853% | max response (KB-3-1) -9.69% | max response (NIH3T3) -3.94%

NS(=O)(=O)Cc1noc2ccccc12
inactive: Potency (TAB113) | Potency (TAB165) | Potency (W2) | max response (CRL-7250) 0.547% | max response (HEK293) -4.5% | max response (HaCat [1]) 1.67% | max response (KB-3-1) 2.97% | max response (NIH3T3) 0.477%

CCOC(=O)Nc1ccc2c(c1)N(C(=O)CCN1CCOCC1)c1ccccc1S2
inactive: Potency (TAB113) | Potency (TAB165) | Potency (W2) | max response (CRL-7250) -6.24% | max response (HEK293) -28.3% | max response (HaCat [1]) -10.7% | max response (KB-3-1) 0.404% | max response (NIH3T3) -4.09%

C[N+]12CCC(CC1)C(OC(=O)C(O)(c1ccccc1)c1ccccc1)C2 (stereo not drawn)
inactive: max response (CRL-7250) 3.27% | max response (HEK293) -6.95% | max response (HaCat [1]) -16.2% | max response (NIH3T3) 0.982%

CN(C)C(=O)Nc1ccc(Cl)c(Cl)c1
inactive: Potency (TAB113) | Potency (TAB165) | max response (CRL-7250) 2.46% | max response (HEK293) 3.61% | max response (HaCat [1]) -27.1% | max response (NIH3T3) -5.25%

Cc1cn([C@H]2C[C@H](F)[C@@H](CO)O2)c(=O)[nH]c1=O
inactive: outcome (CRL-7250) | max response (HEK293) 0.5% | outcome (HaCat [1]) | max response (NIH3T3) -16.7% | outcome (HACAT [2])
